An excerpt weighted towards active compounds, which were near 28% of everything screened.
CYP2C19 inhib: blockers of cytochrome P450 2C19 activity – biochemical, luminescence, ADME assay, primary screen. CYP2C19 Supersomes, luciferin-H EGE luminescence, 30 min. inhibition, % at 5 µM. P33261. 96,000 tested, 21% active. AID 778, 2007;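 active = CYP2C19 inhibition above a set limit at 5 µM in the primary screen, cut at about 50% in these data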
CYP2C19 act: human CYP2C19 activators, primary screen, biochemical, luminescence; Cytochrome P450 2C19 (Homo sapiens), P33261; recombinant CYP2C19, luciferin-H EGE luminescence; stronger effect = higher value; 0 = fully inhibited enzyme, 1 = untreated enzyme; activation factor at 5 µM; 96,000 tested, under 10 active;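 active = activation factor of at least 2 at 5 µM in the primary screen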
CD11b adhes enh: enhancers of CD11b/CD18 adhesion to fibrinogen, primary screen, K562 cells, luminescence; AID 1499, 2009; 93,000 tested, 0.07% active; activation, % at 10 µM; Integrin beta-2 (Homo sapiens) + Integrin alpha-M (Homo sapiens), P05107+P11215; ATPlite luminescence;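 active = 10 µM primary screen giving 50% or more activity, confirmed by 40% or more on retest at that dose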
Mac1 fbg inh: inhibitors of CD11b/CD18 adhesion to fibrinogen, primary screen, K562 cells, luminescence; inhibition, % at 10 µM; 93,000 tested, 0.54% active; ATPlite luminescence; Mn2+ added to activate the integrin; Integrin beta-2 (Homo sapiens) + Integrin alpha-M (Homo sapiens), P05107+P11215; AID 1497, 2009;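 active = primary inhibition of 50% or more at 10 µM, then 40% or more on retest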
CYP2C9 act: human CYP2C9 activators, primary screen, biochemical, luminescence; activation factor at 5 µM; Cytochrome P450 2C9 (Homo sapiens), P11712; 96,000 tested, 1.4% active; recombinant CYP2C9, luciferin-H conversion; stronger effect = higher value; factor 1 = untreated enzyme, 0 = blocked;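 active = activation factor of 2 or more for CYP2C9 at a 5 µM dose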
Target sequence (P11712 whole entry, looked up): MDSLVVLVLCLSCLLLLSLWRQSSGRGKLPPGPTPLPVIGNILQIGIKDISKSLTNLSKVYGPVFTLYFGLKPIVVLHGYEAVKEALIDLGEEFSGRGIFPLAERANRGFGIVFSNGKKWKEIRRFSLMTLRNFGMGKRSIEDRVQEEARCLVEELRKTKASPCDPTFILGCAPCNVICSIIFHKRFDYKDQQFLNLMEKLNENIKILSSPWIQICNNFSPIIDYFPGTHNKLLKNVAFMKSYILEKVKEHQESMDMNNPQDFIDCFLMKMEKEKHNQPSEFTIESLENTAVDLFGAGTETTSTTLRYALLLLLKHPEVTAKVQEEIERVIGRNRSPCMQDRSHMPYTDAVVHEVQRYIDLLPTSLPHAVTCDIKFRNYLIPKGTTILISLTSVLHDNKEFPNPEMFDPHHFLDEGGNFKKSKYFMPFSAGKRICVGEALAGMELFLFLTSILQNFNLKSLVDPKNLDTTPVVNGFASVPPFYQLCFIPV
CYP2C9 inhib: blockers of cytochrome P450 2C9 activity – biochemical, luminescence, ADME assay, primary screen; P11712; CYP2C9 Supersomes, luciferin-H conversion; AID 777, 2007; inhibition, % at 5 µM; 96,000 tested, 20% active;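 active = blocking of liver enzyme CYP2C9 beyond about 50% at 5 µM, limit read from the data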
Numbers stand for hits; - = inactive; . = not tested or not shown.

SMILES	CYP2C19 inhib	CYP2C19 act	CD11b adhes enh	Mac1 fbg inh	CYP2C9 act	CYP2C9 inhib
O=C(NCC1CCCO1)C1CC(=O)N(C2CCCC2)C1 (centres undefined)	-	-	-	-	-	-
O=C1c2ccccc2C(=O)N1CC1=CCS(=O)(=O)C1	-	-	-	-	-	-
COc1ccc(NC(=O)Cc2cccs2)c(OC)c1	79	-	-	-	-	-
CCOC(=O)C1CCN(S(=O)(=O)c2ccc(OC)c(Cl)c2Cl)CC1	-	-	-	-	-	-
CCn1c(NCc2ccc(N(C)C)cc2)nc2ccccc21	72.4	-	-	-	-	-
COC(=O)[C@H](C)NC(=O)NCc1ccco1	-	-	-	-	-	-
COc1cccc(C(=O)Nc2ccc(-c3nnc(-c4ccco4)o3)cc2)c1	65.2	-	.	.	-	-
Cc1nnc(SCC(=O)NCc2ccc3c(c2)OCO3)[nH]c1=O	-	-	-	-	-	67.6
COc1ccc(-c2noc(-c3ccco3)n2)cc1OC	-	-	-	-	-	-
N/C(COc1ccc(Cl)cc1Cl)=N\NS(=O)(=O)c1ccccc1	-	-	-	-	-	-
CC(=O)Nc1ccc(NC(=O)C(C)O/N=C/c2cccc([N+](=O)[O-])c2)cc1 (centres undefined)	-	-	-	-	-	60.1
Cn1c(CN2CCCCC2)nc2cc(NC(=O)c3ccccc3)ccc21	-	-	-	-	-	-
Clc1cccc(CNc2nnnn2-c2ccccc2)c1	-	-	-	-	-	-
CCc1cccc(CC)c1NC(=O)CN1CCN(c2ccccc2)CC1	65.6	-	-	-	-	82.8
NC(=O)CN1CCN(C(=O)NC2CCCCC2)CC1	-	-	-	-	-	-
O=C(NCc1nnc2n1CCCCC2)c1ccc(Cl)cc1Cl	-	-	-	-	-	-
COc1ccc(C)cc1NC(=O)C1CC(=O)OC12CCCCC2 (centres undefined)	78	-	-	-	-	-
CC(C)(C)n1nnnc1C(c1cccs1)N(Cc1ccc(Cl)cc1)CC1CCCO1 (centres undefined)	-	-	-	-	-	-
O=C(O)CCC1COc2ccccc2O1 (centres undefined)	-	-	-	-	-	-
O=C(Cn1nc(C(F)(F)F)c2c1CCCC2)NCc1ccco1	55.7	-	-	-	2.1	-
S=C(Nc1cccc(Cl)c1Cl)Nn1cnnc1	.	.	-	-	.	.
Cc1cc(C)nc(N(C#N)Cc2ccccc2)n1	-	-	-	-	2	-
CCCSc1nnc2n(C)c(=O)c3c4c(sc3n12)CCC4	53	-	-	-	-	61
O=[N+]([O-])c1cccc(-c2nc(-c3ccncc3)no2)c1	95	-	-	-	-	53
O=C(N/N=C/c1c[nH]c2ccc(Br)cc12)c1ccn(Cc2ccc(Cl)cc2Cl)n1	-	-	.	.	-	-
SMILES	CYP2C19 inhib	CYP2C19 act	CD11b adhes enh	Mac1 fbg inh	CYP2C9 act	CYP2C9 inhib
CCN(CC)S(=O)(=O)c1cccc(C(=O)Nc2ccc(C#N)cc2)c1	-	-	-	-	-	-
Cc1ccc(N(CC(=O)Nc2ccc(F)cc2)S(=O)(=O)N2CCCC2)cc1	-	-	-	-	-	62
Cc1cc(NC(=O)CSc2nc3c(c(=O)n2CCc2ccccc2)SC(C)C3)no1 (centres undefined)	-	-	-	-	-	-
COc1ccc(S(=O)(=O)N2CCN(c3ccccc3OC)CC2)cc1OC	80	-	-	-	-	-
Cc1cc(C)c(C)c(S(=O)(=O)N2CCC(C(=O)OCC(=O)N3c4ccccc4NC(=O)C3(C)C)CC2)c1C	70	-	-	-	-	-
CCOc1c(S(=O)(=O)N2CCCC2)ccc(Cl)c1Cl	92.7	-	-	-	-	-
Cc1cccc(C(=O)NCc2nnc3c4ccccc4c(-c4ccccc4)nn23)c1	.	.	-	-	.	.
CC(=O)C1C(c2ccccc2OC(F)F)NC(=O)NC1(O)C(F)(F)F (centres undefined)	-	-	-	-	-	-
COc1ccc(OC)c2c(C)cc(N3CCCN(C)CC3)nc12	-	-	-	-	-	-
O=C(c1ccco1)N1CCN(S(=O)(=O)c2ccc3c(c2)CCN3C(=O)C2CC2)CC1	69	-	.	.	-	-
Cc1cc(/C=N/n2cnnc2)c(C)n1-c1ccc(OCc2ccc(Cl)cc2)cc1	-	-	-	-	-	-
CCCCn1nnnc1SCC(=O)c1cc(Cl)ccc1OC	74.5	-	.	.	2	-
COc1cccc(C(=O)Nc2ncc3c(n2)CC(C)(C)CC3=O)c1	-	-	-	-	-	-
O=S(=O)(Nc1cccc(-c2cn3cccnc3n2)c1)c1ccc(-c2ccccc2)cc1	80.6	-	.	.	-	99.7
CCOc1ccc(-c2cc(NC(=O)Cn3ncc4c3-c3ccccc3OC4)on2)cc1OCC	65	-	-	-	-	-
Cc1ccc(Sc2ncccc2COC(=O)Nc2ccccc2)cc1	-	-	-	-	-	55
CCn1c(SCC(=O)Nc2ccc3c(c2)OCO3)nc2c(c1=O)SC(C)C2 (centres undefined)	69	-	-	-	-	84
Cc1ccc(CNC(=O)C(Cc2ccccc2)NS(=O)(=O)c2cccs2)cc1 (centres undefined)	61	-	-	-	-	-
COc1cc(NC(=O)Cc2ccc(Cl)cc2)ccc1NC(=O)c1ccco1	-	-	.	.	-	-
CCN1CCc2c(sc(N)c2C#N)C1	-	-	-	-	-	-
Clc1ccccc1Cn1nnc2c(Nc3ccccc3)ncnc21	-	-	-	-	-	-
COC(=O)c1c(C)[nH]c(C(=O)CN2CCOCC2)c1C	62	-	-	-	-	-
O=S(=O)(Cc1cc(Cl)nc(-c2ccccc2)n1)c1ccccc1	91.5	-	-	-	-	-
O=C(N1CCN(c2ccccc2)CC1)C12CC3CC(CC(C3)C1)C2	81	-	-	-	-	67
CC1CCCN(S(=O)(=O)c2ccc(S(=O)(=O)NC(C)c3cccs3)cc2)C1 (centres undefined)	100.0	-	-	-	-	74.5
Cc1cc(=O)n2nc(N3CCCC3C(=O)NCCCN3CCCCC3)sc2n1 (centres undefined)	-	-	-	-	-	-
